Screening results (PubChem BioAssay)
This is a sample that favours compounds with a hit; in the whole collection about 3.6% have one here.
BJeLR viability: BJeLR cell viability loss; inhibition, % (concentration not given with the values); AID 1554; BJeLR (HRASV12) viability, CellTiter-Glo ATP luminescence, 48 h; 300,000 compounds, 0.17% hits; in the data active means inhibition above about 50%; inconclusive means no clear call, values can overlap the other calls
BoNT F protease: BoNT F light chain protease inhibition; Multiplex microsphere protease cleavage assay, flow cytometry; inhibition, % at 10 µM; 360,000 compounds, 0.22% hits; in the data active means inhibition above about 35%, passing the limit was not always enough; inconclusive means no clear call, values can overlap the other calls; further: plate controls were buffer without enzyme for full effect and enzyme alone for no effect
BoNT-A LC inh2: inhibitors of Botulinum neurotoxin A light chain protease. multiplex microsphere protease substrate cleavage, flow cytometry. 360,000 compounds, 0.17% hits. inhibition, % at 10 µM; further: plate controls were buffer without enzyme for full effect and enzyme alone for no effect
Anthrax LF inh2: blocks Bacillus anthracis lethal factor protease; multiplex microsphere protease cleavage assay, LF; inhibition, % at 10 µM; 360,000 compounds, 0.12% hits; AID 588501; further: plate controls were buffer without enzyme for full effect and enzyme alone for no effect
Target sequence (P15917 whole entry, looked up): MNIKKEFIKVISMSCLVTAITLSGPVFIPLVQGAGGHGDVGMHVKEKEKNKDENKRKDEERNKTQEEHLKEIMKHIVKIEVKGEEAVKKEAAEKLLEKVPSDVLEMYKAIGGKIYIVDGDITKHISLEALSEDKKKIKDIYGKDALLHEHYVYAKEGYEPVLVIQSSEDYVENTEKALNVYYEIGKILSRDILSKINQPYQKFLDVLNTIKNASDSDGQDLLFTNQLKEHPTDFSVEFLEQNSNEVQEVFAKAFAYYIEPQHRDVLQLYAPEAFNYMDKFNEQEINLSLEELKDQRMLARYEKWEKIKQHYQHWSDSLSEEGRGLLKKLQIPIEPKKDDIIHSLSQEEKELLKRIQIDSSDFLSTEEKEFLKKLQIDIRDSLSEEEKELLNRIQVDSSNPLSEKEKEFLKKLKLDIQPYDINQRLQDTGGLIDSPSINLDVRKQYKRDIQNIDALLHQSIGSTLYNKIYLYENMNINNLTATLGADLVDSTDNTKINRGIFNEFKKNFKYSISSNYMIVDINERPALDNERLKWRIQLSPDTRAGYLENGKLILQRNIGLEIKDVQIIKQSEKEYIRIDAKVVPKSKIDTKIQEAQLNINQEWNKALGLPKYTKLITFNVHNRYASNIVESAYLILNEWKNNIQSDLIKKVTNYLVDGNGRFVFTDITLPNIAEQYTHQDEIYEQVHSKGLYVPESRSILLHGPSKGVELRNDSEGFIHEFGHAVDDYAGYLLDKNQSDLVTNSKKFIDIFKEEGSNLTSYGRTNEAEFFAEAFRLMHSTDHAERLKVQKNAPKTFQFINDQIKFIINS
Bead autofluor: compound fluorescence in toxin protease inhibitor counterscreen; compound autofluorescence counterscreen, microsphere flow cytometry; stronger effect = higher value; fluorescence intensity (no concentration beside the values); 360,000 compounds, 3.1% hits; AID 624483; in the data active means fluorescence intensity above about 16000; inconclusive means no clear call, values can overlap the other calls
3CLpro inhibitor: SARS-CoV 3CLpro protease inhibition | inhibition, % at 6 µM | recombinant SARS-CoV 3CLpro, quenched FRET peptide cleavage | 290,000 compounds, 0.14% hits | P0C6X7 | AID 1706; in the data active means inhibition above about 12%
Numbers without * were called inactive. Unless noted, no stated cut-off is given here; in the data, active means inhibition above about 30%; inconclusive means no clear call, values can overlap the other calls; inactive means below that.

Screening CSCCC(NS(=O)(=O)c1ccccc1F)C(=O)Nc1cccc(C)n1 (stereo unspecified) returned BJeLR viability 5.1, BoNT F protease -4.5, BoNT-A LC inh2 -5.2, Anthrax LF inh2 -1.1, Bead autofluor inconclusive and 3CLpro inhibitor -4.2.
`COc1cc(C(c2c(C)[nH][nH]c2=O)c2c(C)[nH][nH]c2=O)ccc1OS(=O)(=O)c1ccccc1` gave BJeLR viability -14.9, BoNT F protease -5.3, BoNT-A LC inh2 -1.0, Anthrax LF inh2 -4.0, Bead autofluor 16308* and 3CLpro inhibitor 7.3.
For C/C(Cl)=C/CSc1nnc2n(N)c(=O)c3ccccc3n12 the results were BJeLR viability -2.8, BoNT F protease -1.5, BoNT-A LC inh2 0.4, Anthrax LF inh2 -2.8, Bead autofluor 23180* and 3CLpro inhibitor -3.4.
COc1cccc(NC(=O)c2oc3ccccc3c2NC(=O)C2CC2)c1 was read as BJeLR viability 10.2, BoNT F protease -5.3, BoNT-A LC inh2 inconclusive, Anthrax LF inh2 -1.8, Bead autofluor 24287* and 3CLpro inhibitor 2.5.
CC(=O)N1CC=C2C(C#N)=C(N)C(C#N)(C#N)[C@H](c3ccoc3)[C@H]2C1 was read as BJeLR viability 2.5, BoNT F protease -1.4, BoNT-A LC inh2 0.6, Anthrax LF inh2 -0.1, Bead autofluor 23512* and 3CLpro inhibitor -3.3.
Screening O/N=C/c1cccn1-c1ccc(O)cc1 returned BJeLR viability 16.0, BoNT F protease -4.0, BoNT-A LC inh2 -1.4, Anthrax LF inh2 -0.6, Bead autofluor 23862* and 3CLpro inhibitor 1.4.
`O=C1CCC(C(=O)Nc2ccccc2)N1` (stereo unspecified) gave BJeLR viability -2.1, BoNT F protease -1.9, BoNT-A LC inh2 0.6, Anthrax LF inh2 2.2, Bead autofluor 2985 and 3CLpro inhibitor 2.2.
`CCCn1c(Nc2nc3ccccc3n2C)nc2ccccc21` gave BJeLR viability 5.7, BoNT F protease 27.7, BoNT-A LC inh2 2.9, Anthrax LF inh2 0.2, Bead autofluor 10831 and 3CLpro inhibitor -8.0.
Screening Cc1ccc(NC(=O)c2ccc(CNS(=O)(=O)c3cccc(C(F)(F)F)c3)cc2)cc1 returned BJeLR viability -0.1, BoNT F protease 6.4, BoNT-A LC inh2 0.0, Anthrax LF inh2 0.4, Bead autofluor 2856 and 3CLpro inhibitor -5.0.
For O=C(c1ccco1)n1nc(-c2ccccc2)nc1SCc1ccccc1 the results were BJeLR viability 7.6, BoNT F protease 3.9, BoNT-A LC inh2 0.0, Anthrax LF inh2 -7.8, Bead autofluor inconclusive and 3CLpro inhibitor 7.0.
CCCCOc1ccc(C2C3CN(C(=O)OCC)CC=C3C(C#N)=C(N)C2(C#N)C#N)cc1OC (stereo unspecified) was read as BJeLR viability -13.7, BoNT F protease -1.1, BoNT-A LC inh2 -0.8, Anthrax LF inh2 0.9, Bead autofluor 23656* and 3CLpro inhibitor -4.6.
Screening O=C(c1ccc(N2CCOCC2)c([N+](=O)[O-])c1)N1CCCCC1 returned BJeLR viability 6.5, BoNT F protease 0.1, BoNT-A LC inh2 -0.8, Anthrax LF inh2 -5.1, Bead autofluor 5970 and 3CLpro inhibitor -2.9.
CCC(c1nnnn1-c1ccc2c(c1)OCCO2)N1CCN(c2ccc(C)cc2)CC1 (stereo unspecified) was read as BoNT F protease 0.2, BoNT-A LC inh2 -0.6, Anthrax LF inh2 -10.3 and Bead autofluor 4042.
`CCOC(=O)C1=C(C)Nc2ccccc2N=C1N` gave BJeLR viability -17.0, BoNT F protease 0.5, BoNT-A LC inh2 -0.4, Anthrax LF inh2 -1.5, Bead autofluor 3870 and 3CLpro inhibitor 2.5.
For O=S(=O)(c1ccc2c(c1)OCCO2)N(Cc1ccc(F)cc1)Cc1nnc(-c2cccs2)o1 the results were BJeLR viability -8.4, BoNT F protease -15.8, BoNT-A LC inh2 0.2, Anthrax LF inh2 3.1, Bead autofluor 4218 and 3CLpro inhibitor -3.2.
`O=c1c(-c2nc3ccccc3s2)cccn1Cc1ccccc1` gave BJeLR viability 2.8, BoNT F protease 1.1, BoNT-A LC inh2 inconclusive, Anthrax LF inh2 5.6, Bead autofluor 22734* and 3CLpro inhibitor -3.9.
Screening CC1CCN(c2cc(C#N)c(C#N)cc2[N+](=O)[O-])CC1 returned BJeLR viability 5.5, BoNT F protease -2.7, BoNT-A LC inh2 -1.1, Anthrax LF inh2 -0.4, Bead autofluor 23005* and 3CLpro inhibitor -3.1.
`CS(=O)(=O)N1CCN(c2ccccc2NC(=O)c2ccc(-c3ccc(Br)cc3)o2)CC1` gave BJeLR viability -6.8, BoNT F protease -1.4, BoNT-A LC inh2 -0.1, Anthrax LF inh2 -5.4, Bead autofluor 16514* and 3CLpro inhibitor 2.8.
Screening COc1cc(Cl)cc(CN2CCC(CCC(=O)NC3CC3)CC2)c1OC returned BJeLR viability 2.1, BoNT F protease inconclusive, BoNT-A LC inh2 1.6, Anthrax LF inh2 -14.7, Bead autofluor 3302 and 3CLpro inhibitor -0.3.
For COc1cccc(CNC(=O)Cn2nc(-c3ccc(Cl)cc3)ccc2=O)c1 the results were BoNT F protease -2.6, BoNT-A LC inh2 -1.2, Anthrax LF inh2 -0.8, Bead autofluor 21110* and 3CLpro inhibitor -5.9.
Screening CCN(CC)C(=O)CSc1nnc(CCN)o1 returned BoNT F protease -2.0, BoNT-A LC inh2 -2.1, Anthrax LF inh2 -1.8, Bead autofluor 23987* and 3CLpro inhibitor -3.5.
Screening FC(F)(F)c1ccc(/C=N/N2CCN(Cc3cccc4ccccc34)CC2)cc1 returned BJeLR viability 0.8, BoNT F protease -9.2, BoNT-A LC inh2 -3.7, Anthrax LF inh2 -9.1, Bead autofluor 17471* and 3CLpro inhibitor 2.7.
Screening COc1cc(/C=N/NC(=O)c2cccnc2)ccc1OS(=O)(=O)c1ccc(F)cc1 returned BJeLR viability 9.5, BoNT F protease -7.7, BoNT-A LC inh2 -3.3, Anthrax LF inh2 1.3, Bead autofluor 20771* and 3CLpro inhibitor 1.8.
Screening O=C(c1cccc(Br)c1)N1CCCC1 returned BJeLR viability -7.1, BoNT F protease 1.2, BoNT-A LC inh2 inconclusive, Anthrax LF inh2 -0.5, Bead autofluor 23116* and 3CLpro inhibitor 5.5.
`CCOC(=O)N1CCN(C(=O)COC(=O)CNC(=O)c2ccc(C)cc2)CC1` gave BJeLR viability 1.3, BoNT F protease inconclusive, BoNT-A LC inh2 0.1, Anthrax LF inh2 9.3 and Bead autofluor 4630.
Screening CN(C)c1cc(C(F)(F)F)nc(-c2ccccn2)n1 returned BJeLR viability 1.1, BoNT F protease -1.8, BoNT-A LC inh2 -0.4, Anthrax LF inh2 -2.7, Bead autofluor 16157* and 3CLpro inhibitor -2.5.
Screening Cc1ccc(-n2nnnc2SCC(=O)Nc2sccc2C#N)cc1 returned BJeLR viability 6.9, BoNT F protease -3.2, BoNT-A LC inh2 0.9, Anthrax LF inh2 -7.2, Bead autofluor 6827 and 3CLpro inhibitor -3.1.
For O=C(CSc1ccccn1)N1CCN(C(=O)CSc2ccccn2)CC1 the results were BJeLR viability -2.1, BoNT F protease -4.7, BoNT-A LC inh2 -0.6, Anthrax LF inh2 -1.9 and Bead autofluor 2411.
